# Assay results: PMC7862700, “An all-to-all approach to the identification of sequence-specific readers for epigenetic DNA modifications on cytosine”
# Legend:
# Assay in all cases: DAPPL (digital affinity profiling via proximity ligation, sequencing); 10 mM Tris-HCl pH 7.5, 50 mM NaCl, 1 mM DTT, 4% glycerol, room temperature, 30 min; GST-TFs on glutathione beads, 16-mer random dsDNA library, 0.1% formaldehyde crosslink after washing; high values mean tight binding
# FEV = target: T1, FEV (Homo sapiens, UniProt Q99581 1-238); conditions: protein: recombinant; tags: N-terminal GST; dsDNA, one strand shown
# T1 sequence: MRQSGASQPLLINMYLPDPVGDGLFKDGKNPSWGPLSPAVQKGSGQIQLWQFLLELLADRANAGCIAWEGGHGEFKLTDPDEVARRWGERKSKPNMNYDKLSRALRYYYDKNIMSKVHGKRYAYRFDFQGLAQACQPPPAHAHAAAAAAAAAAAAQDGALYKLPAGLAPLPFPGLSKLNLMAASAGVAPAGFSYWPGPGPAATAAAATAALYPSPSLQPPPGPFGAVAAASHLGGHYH
# In short: (§1)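 GST fusions of human transcription factors were expressed in yeast and captured with glutathione beads. Once given DNA barcodes and pooled alongside a tag-only sample, they were incubated for 30 min at room temperature with 200 nmole of a random double-stranded 16-mer DNA library in Tris/NaCl/DTT/glycerol buffer, then washed, crosslinked (0.1% formaldehyde), proximity-ligated, PCR-amplified and sequenced on an Illumina NextSeq500. The binding signal of each hexamer is its read frequency for a factor divided by its frequency for the tag-only sample.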
# ETV5 = ETV5 (Homo sapiens, UniProt P41161 1-510); conditions: protein: recombinant; tags: N-terminal GST; dsDNA, one strand shown
# In short: as §1
# HSF1 = HSF1 (Homo sapiens, UniProt Q00613 1-529); conditions: protein: recombinant; tags: N-terminal GST; chain copies: 3; dsDNA, one strand shown
# In short: as §1
# SPIC = target: T2, SPIC (Homo sapiens, UniProt Q8N5J4 1-248); conditions: protein: recombinant; tags: N-terminal GST; dsDNA, one strand shown
# T2 sequence: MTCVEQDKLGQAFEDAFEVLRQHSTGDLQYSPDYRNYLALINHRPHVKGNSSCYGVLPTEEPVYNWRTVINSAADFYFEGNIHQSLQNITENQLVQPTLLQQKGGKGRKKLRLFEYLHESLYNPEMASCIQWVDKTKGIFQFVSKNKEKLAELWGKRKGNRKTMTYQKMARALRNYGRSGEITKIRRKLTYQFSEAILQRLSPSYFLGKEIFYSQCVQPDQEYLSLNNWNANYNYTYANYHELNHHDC
# In short: as §1
# ELF4 = ELF4 (Homo sapiens, UniProt Q99607 1-663); conditions: protein: recombinant; tags: N-terminal GST; dsDNA, one strand shown
# In short: as §1
# ELK4 = target: T3, ELK4 (Homo sapiens, UniProt P28324-2 1-405); conditions: protein: recombinant; tags: N-terminal GST; dsDNA, one strand shown
# T3 sequence: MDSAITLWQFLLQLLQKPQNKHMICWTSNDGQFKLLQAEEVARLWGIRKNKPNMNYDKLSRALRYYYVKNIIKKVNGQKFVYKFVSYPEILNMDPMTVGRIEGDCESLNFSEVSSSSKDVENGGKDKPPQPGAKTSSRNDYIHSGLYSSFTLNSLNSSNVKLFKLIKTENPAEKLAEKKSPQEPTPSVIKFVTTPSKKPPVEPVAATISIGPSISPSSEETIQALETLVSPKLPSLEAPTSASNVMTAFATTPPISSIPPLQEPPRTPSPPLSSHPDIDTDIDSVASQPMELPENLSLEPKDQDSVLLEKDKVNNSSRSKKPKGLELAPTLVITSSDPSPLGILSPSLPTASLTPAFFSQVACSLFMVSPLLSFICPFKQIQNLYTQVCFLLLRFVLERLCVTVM
# In short: as §1
# ETV2 = target: T4, ETV2 (Homo sapiens, UniProt O00321 1-342); conditions: protein: recombinant; tags: N-terminal GST; dsDNA, one strand shown
# T4 sequence: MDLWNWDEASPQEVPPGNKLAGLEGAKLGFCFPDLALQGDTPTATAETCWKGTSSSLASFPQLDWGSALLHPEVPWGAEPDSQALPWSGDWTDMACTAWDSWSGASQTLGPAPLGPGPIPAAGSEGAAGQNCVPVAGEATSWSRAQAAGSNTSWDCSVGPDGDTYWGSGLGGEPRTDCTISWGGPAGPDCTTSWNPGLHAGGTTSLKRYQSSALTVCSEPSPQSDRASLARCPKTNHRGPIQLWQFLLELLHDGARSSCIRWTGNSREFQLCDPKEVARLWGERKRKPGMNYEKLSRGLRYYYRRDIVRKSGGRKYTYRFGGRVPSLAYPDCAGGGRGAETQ
# In short: as §1
# ELF3 = target: T5, ELF3 (Homo sapiens, UniProt P78545 1-371); conditions: protein: recombinant; tags: N-terminal GST; dsDNA, one strand shown
# T5 sequence: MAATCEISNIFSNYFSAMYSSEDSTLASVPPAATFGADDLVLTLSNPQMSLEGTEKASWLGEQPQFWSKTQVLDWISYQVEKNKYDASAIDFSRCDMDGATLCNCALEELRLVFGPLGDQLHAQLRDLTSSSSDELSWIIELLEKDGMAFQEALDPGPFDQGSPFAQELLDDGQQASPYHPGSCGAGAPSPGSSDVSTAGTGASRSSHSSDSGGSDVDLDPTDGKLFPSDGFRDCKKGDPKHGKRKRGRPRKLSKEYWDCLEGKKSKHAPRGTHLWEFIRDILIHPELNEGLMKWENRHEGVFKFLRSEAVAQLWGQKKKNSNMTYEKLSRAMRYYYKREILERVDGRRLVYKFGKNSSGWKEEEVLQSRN
# In short: as §1
# CRX = CRX (Homo sapiens, UniProt O43186 1-299); conditions: protein: recombinant; tags: N-terminal GST; dsDNA, one strand shown
# In short: as §1
# ETV1 = ETV1 (Homo sapiens, UniProt P50549 1-477); conditions: protein: recombinant; tags: N-terminal GST; dsDNA, one strand shown
# In short: as §1
# ERF = target: T6, ERF (Homo sapiens, UniProt P50548 1-548); conditions: protein: recombinant; tags: N-terminal GST; dsDNA, one strand shown
# T6 sequence: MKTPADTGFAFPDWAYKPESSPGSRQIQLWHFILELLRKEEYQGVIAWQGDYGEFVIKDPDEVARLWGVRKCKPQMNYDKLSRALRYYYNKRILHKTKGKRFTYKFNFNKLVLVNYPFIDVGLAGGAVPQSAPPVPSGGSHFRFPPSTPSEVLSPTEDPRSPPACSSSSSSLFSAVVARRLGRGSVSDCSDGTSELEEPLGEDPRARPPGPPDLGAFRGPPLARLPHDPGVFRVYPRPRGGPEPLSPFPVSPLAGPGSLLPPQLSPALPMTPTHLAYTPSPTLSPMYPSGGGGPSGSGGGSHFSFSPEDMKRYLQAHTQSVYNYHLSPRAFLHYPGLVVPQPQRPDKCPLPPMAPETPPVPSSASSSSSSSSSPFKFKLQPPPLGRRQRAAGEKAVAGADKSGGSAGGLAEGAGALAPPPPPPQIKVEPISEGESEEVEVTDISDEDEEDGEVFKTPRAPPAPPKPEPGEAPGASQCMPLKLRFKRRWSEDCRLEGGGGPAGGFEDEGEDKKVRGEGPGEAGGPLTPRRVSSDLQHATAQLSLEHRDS
# In short: as §1
# ETV3L = target: T7, ETV3L (Homo sapiens, UniProt Q6ZN32 1-361); conditions: protein: recombinant; tags: N-terminal GST; dsDNA, one strand shown
# T7 sequence: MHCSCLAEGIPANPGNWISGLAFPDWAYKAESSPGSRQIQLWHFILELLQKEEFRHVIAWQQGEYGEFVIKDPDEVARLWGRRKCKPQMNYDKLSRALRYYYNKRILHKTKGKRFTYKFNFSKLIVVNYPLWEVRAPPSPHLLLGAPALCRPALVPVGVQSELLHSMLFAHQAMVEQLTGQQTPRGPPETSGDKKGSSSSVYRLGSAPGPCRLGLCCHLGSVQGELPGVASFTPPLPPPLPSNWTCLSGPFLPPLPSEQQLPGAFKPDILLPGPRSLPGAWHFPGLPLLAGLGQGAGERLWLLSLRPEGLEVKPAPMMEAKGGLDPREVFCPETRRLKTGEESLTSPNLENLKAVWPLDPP
# In short: as §1
# ETS2 = target: T8, ETS2 (Homo sapiens, UniProt P15036 1-469); conditions: protein: recombinant; tags: N-terminal GST; dsDNA, one strand shown
# T8 sequence: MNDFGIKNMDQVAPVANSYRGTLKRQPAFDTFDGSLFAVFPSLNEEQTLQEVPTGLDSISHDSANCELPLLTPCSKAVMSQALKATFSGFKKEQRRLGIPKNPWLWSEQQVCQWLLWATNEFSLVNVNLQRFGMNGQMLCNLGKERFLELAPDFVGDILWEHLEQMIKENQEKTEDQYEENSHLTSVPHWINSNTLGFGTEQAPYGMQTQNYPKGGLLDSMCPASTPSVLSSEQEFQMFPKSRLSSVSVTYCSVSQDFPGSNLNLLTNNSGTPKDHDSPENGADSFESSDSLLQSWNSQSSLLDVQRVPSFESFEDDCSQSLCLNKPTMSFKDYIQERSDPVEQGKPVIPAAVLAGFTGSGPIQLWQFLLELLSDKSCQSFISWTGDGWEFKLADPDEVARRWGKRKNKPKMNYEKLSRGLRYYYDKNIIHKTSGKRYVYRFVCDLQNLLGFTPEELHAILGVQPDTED
# In short: as §1
# SPDEF = target: T9, SPDEF (Homo sapiens, UniProt O95238 1-335); conditions: protein: recombinant; tags: N-terminal GST; dsDNA, one strand shown
# T9 sequence: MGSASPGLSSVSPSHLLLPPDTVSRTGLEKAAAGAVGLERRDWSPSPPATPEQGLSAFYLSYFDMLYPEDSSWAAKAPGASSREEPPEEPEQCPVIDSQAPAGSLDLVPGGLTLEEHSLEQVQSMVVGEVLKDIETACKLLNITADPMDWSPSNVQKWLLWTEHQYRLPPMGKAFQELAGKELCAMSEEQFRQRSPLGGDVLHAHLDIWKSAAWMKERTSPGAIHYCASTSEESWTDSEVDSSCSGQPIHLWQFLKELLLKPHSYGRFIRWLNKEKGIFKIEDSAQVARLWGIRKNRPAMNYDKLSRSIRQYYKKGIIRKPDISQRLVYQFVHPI
# In short: as §1
# ETV7 = target: T10, ETV7 (Homo sapiens, UniProt Q9Y603 1-341); conditions: protein: recombinant; tags: N-terminal GST; dsDNA, one strand shown
# T10 sequence: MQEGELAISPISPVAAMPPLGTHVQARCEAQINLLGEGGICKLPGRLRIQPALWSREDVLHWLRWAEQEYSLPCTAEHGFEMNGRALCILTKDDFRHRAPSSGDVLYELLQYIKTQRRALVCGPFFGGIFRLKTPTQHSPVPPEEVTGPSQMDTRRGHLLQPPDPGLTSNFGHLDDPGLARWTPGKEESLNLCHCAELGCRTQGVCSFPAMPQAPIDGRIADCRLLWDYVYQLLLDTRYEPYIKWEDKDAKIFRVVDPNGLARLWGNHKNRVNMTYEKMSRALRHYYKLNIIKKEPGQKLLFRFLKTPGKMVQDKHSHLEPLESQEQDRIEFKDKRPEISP
# In short: as §1
# ELF5 = target: T11, ELF5 (Homo sapiens, UniProt Q9UKW6-2 1-255); conditions: protein: recombinant; tags: N-terminal GST; dsDNA, one strand shown
# T11 sequence: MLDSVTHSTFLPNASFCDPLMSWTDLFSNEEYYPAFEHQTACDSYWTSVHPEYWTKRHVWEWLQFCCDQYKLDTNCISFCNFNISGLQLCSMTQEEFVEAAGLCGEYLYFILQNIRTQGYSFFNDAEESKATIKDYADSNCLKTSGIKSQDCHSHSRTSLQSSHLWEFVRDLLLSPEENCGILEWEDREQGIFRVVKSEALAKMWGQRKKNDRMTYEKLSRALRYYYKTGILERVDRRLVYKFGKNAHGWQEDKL
# In short: as §1
# ETV3 = target: T12, ETV3 (Homo sapiens, UniProt P41162-2 1-143); conditions: protein: recombinant; tags: N-terminal GST; dsDNA, one strand shown
# T12 sequence: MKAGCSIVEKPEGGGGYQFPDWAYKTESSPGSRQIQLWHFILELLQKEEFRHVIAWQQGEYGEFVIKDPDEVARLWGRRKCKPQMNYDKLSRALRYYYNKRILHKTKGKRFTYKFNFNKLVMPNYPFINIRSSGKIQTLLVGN
# In short: as §1
# ETV6 = ETV6 (Homo sapiens, UniProt P41212 1-452); conditions: protein: recombinant; tags: N-terminal GST; dsDNA, one strand shown
# In short: as §1
# Chain of CRX (O43186 whole entry): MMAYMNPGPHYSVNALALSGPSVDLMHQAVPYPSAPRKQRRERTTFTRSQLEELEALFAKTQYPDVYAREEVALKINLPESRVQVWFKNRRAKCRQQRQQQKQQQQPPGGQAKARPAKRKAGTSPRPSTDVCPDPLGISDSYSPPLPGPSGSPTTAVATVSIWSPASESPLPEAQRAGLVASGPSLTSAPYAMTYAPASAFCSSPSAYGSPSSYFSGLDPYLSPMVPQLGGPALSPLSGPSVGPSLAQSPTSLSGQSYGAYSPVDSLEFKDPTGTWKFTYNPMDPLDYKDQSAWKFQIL
# Chain of ETV1 (P50549 whole entry): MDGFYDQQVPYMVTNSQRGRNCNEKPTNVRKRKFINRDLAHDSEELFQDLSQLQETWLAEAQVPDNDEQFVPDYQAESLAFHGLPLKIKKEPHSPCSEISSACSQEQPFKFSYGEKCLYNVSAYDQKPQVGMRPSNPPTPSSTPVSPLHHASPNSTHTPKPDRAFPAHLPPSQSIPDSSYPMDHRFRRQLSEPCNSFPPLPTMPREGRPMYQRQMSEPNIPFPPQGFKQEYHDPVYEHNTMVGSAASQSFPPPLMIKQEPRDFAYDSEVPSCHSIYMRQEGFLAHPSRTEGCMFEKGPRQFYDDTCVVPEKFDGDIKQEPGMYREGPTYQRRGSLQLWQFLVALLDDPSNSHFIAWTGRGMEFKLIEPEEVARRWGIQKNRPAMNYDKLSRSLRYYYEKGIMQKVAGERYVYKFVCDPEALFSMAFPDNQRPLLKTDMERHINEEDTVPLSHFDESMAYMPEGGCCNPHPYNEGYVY
# Chain of HSF1 (Q00613 whole entry): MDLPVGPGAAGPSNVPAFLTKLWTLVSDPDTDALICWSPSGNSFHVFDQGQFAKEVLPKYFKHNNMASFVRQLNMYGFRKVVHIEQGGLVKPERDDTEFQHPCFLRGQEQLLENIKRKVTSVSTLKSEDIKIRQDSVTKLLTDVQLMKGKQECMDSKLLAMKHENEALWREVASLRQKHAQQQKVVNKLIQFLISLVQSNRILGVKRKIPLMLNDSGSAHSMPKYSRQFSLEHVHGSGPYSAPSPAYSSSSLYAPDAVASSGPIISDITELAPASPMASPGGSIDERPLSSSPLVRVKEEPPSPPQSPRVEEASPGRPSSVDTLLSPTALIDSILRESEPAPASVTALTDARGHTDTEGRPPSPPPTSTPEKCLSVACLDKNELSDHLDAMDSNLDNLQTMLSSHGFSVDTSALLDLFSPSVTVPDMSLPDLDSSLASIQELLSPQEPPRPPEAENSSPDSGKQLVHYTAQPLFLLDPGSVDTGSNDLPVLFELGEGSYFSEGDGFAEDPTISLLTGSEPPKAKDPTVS
# Chain of ETV6 (P41212 whole entry): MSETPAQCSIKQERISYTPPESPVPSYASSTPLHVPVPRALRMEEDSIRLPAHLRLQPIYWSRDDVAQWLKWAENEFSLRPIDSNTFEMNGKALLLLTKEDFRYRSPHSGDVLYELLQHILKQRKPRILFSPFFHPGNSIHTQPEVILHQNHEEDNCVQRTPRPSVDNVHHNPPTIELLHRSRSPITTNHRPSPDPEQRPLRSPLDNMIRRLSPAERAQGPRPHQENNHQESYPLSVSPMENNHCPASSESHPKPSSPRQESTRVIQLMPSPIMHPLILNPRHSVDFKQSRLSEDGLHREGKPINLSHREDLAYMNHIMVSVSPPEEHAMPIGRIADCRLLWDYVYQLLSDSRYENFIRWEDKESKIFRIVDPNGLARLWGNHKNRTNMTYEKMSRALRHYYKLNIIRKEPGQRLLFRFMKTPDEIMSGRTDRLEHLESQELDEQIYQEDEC
# Chain of ETV5 (P41161 whole entry): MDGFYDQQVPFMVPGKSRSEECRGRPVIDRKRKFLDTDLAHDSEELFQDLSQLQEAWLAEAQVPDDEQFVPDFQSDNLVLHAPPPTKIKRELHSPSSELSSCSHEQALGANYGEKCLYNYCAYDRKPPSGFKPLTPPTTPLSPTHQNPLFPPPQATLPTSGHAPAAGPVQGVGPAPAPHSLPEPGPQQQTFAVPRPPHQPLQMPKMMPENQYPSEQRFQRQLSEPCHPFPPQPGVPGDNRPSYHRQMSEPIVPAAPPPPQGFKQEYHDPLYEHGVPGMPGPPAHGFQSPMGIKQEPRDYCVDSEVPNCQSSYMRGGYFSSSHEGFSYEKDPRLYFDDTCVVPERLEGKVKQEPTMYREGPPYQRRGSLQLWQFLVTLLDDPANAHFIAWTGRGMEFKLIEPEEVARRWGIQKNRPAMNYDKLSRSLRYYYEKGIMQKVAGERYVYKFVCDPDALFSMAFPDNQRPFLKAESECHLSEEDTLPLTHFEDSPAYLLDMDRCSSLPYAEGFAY
# Chain of ELF4 (Q99607 whole entry): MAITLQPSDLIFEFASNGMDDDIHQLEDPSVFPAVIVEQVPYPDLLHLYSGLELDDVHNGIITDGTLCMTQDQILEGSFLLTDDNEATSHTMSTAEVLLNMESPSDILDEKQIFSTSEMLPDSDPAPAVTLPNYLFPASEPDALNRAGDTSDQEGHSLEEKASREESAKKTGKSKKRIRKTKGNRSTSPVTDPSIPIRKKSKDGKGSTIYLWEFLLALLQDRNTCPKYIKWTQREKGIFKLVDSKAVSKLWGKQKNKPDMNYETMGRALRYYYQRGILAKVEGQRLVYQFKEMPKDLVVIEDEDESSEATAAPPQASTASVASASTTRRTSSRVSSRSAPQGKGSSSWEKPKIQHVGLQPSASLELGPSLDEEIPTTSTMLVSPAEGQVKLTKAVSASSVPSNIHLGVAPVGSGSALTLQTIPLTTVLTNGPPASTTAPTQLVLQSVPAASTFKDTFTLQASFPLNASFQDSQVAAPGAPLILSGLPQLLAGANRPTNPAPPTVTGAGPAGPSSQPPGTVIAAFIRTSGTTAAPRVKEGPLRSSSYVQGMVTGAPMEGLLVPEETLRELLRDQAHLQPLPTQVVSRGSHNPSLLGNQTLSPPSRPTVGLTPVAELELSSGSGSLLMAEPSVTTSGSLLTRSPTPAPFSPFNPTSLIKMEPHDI
sequence,measurement,setting,value
GATATA,binding signal,FEV,"1.08 fold enrichment (6-mer frequency, TF over GST control)"
same,binding signal,ETV5,"1.13 fold enrichment (6-mer frequency, TF over GST control)"
same,binding signal,HSF1,"1.09 fold enrichment (6-mer frequency, TF over GST control)"
same,binding signal,SPIC,"1.13 fold enrichment (6-mer frequency, TF over GST control)"
same,binding signal,ELF4,"1.06 fold enrichment (6-mer frequency, TF over GST control)"
same,binding signal,ELK4,"1.18 fold enrichment (6-mer frequency, TF over GST control)"
same,binding signal,ETV2,"1.19 fold enrichment (6-mer frequency, TF over GST control)"
same,binding signal,ELF3,"1.33 fold enrichment (6-mer frequency, TF over GST control)"
same,binding signal,CRX,"1.19 fold enrichment (6-mer frequency, TF over GST control)"
same,binding signal,ETV1,"1.08 fold enrichment (6-mer frequency, TF over GST control)"
same,binding signal,ERF,"1.15 fold enrichment (6-mer frequency, TF over GST control)"
same,binding signal,ETV3L,"1.18 fold enrichment (6-mer frequency, TF over GST control)"
same,binding signal,ETS2,"1.16 fold enrichment (6-mer frequency, TF over GST control)"
same,binding signal,SPDEF,"1.32 fold enrichment (6-mer frequency, TF over GST control)"
same,binding signal,ETV7,"1.1 fold enrichment (6-mer frequency, TF over GST control)"
same,binding signal,ELF5,"1.13 fold enrichment (6-mer frequency, TF over GST control)"
same,binding signal,ETV3,"1.09 fold enrichment (6-mer frequency, TF over GST control)"
same,binding signal,ETV6,"1.12 fold enrichment (6-mer frequency, TF over GST control)"
